Experimental findings from ChEMBL document CHEMBL4513216, “Probing the Open Global Health Chemical Diversity Library for Multistage-Active Starting Points for Next-Generation Antimalarials” (ACS Infect Dis, 2020) are described below.

The campaign covered roughly 69,000 compounds. About 8,600 (12%) showed an effect of 50% or more. The full list was thinned out, with strong results kept by preference.

The test has as its system Plasmodium berghei. In words: Screen against P. berghei liver stage (PbLuc), transformed with Luciferase, at 10uM. The format is functional, HepG2. The note with it: tested at 10 uM.
As to `CCOCC1CN(C(=O)CS(C)(=O)=O)Cc2cnn(C)c21` (configuration not stated), the INHIBITION was found to be 19.5%.
As for `CC(C)Cc1cc(NC(=O)c2ccccc2)n(C)n1`, the figure is 10%; as for `Cc1nc(CN2CCCN(C(=O)c3sccc3C#N)CC2)cs1`, -27.8%; as for `CCN(CC)C(=O)CN1CCC2(C=Cc3cc(Cl)c(C)cc3O2)CC1`, 78.9%.
For `CCCn1ncc(CN2C[C@@H]3CCCN3C[C@@H]2Cc2ccccc2)c1C`, the INHIBITION is on record as 29.3%.
As for `Cc1cc(C(=O)Nc2cc(C3CC3)n[nH]2)c2c(C)nn(C)c2n1`, the figure is 0.991%; as for `CSCCC(=O)N1CCCN(c2ccccc2C)CC1`, 34.1%; as for `O=C1CCC(c2nc(C3CCNCC3)no2)N1` (configuration not stated), 55.8%.
As for `Cc1cc(C)n(-c2ccc(C(C)NS(N)(=O)=O)cc2)n1` (configuration not stated), the figure is 37.1%.
For `CCn1nc(C)c(NC(=O)CN(C)C(C)c2nccs2)c1C` (configuration not stated), the INHIBITION was -23.4%.
Turning to `CCCS(=O)(=O)N1CCN(c2cc(-n3cccc3)nc(C)n2)CC1`, the INHIBITION was 34.5%.
Then `CC(=O)NCC(=O)N1Cc2nccn2CC(CN2CCCC2)C1` (configuration not stated), with 28.4%.
As for `Cc1cc(C2CCCN2Cc2nc3c(cnn3C)c(=O)[nH]2)on1` (configuration not stated), the INHIBITION is recorded as 27.6%.
Consider `Cc1ccc(S(=O)(=O)N[C@H](CO)C(C)C)cc1N(C)C`, for which the INHIBITION was determined as 6.94%.
As for `OC[C@H]1CCN(Cc2ccc3ccccc3n2)C[C@@H]1O`, the figure is 2.25%.
As for `CC(C)N1CCC(C(=O)N2CCc3c(nc(CC4CC4)[nH]c3=O)C2)CC1`, the figure is 53.8%; as for `Cc1nc(C)n(CCNS(=O)(=O)NCc2ccccc2)n1`, 49.9%; as for `Cn1ccnc1CN1CCN(CCOc2ccccc2F)CC1`, 7.27%.
Then `Cc1nnc(C2CCN(C(=O)c3ccc4[nH]ccc4c3)CC2)s1`, with -5.64%.
As for `CC(C)N1CC(C(=O)N2CCc3c(nc(CC4CC4)[nH]c3=O)C2)CC1=O` (configuration not stated), the INHIBITION is given as 20.6%.
As for `CC(=O)N1CCCC1c1cc(Nc2nnc(C)s2)nc(C)n1` (configuration not stated), the figure is 26.8%.
Then `CCOC(=O)c1sc(NC(=O)CN2C(=O)CCC2=O)c(C#N)c1C`, with 32.2%; and `CCOCC(=O)N1C[C@H]2CCC[C@@]2(COC)C1`, with -0.284%.
As for `Cc1cc(CCC(N)=O)cc(C2CCCN2Cc2ccccn2)n1` (configuration not stated), the figure is 18.3%; as for `COCCC(C)NC(=O)N1CCSC(C)(C)C1` (configuration not stated), 48.3%.
As for `CC(=O)c1cc(CN2C[C@@H]3CC[C@H]2CN(S(C)(=O)=O)C3)cs1`, the INHIBITION stood at -52.2%.
As for `Cc1ccc(NC2CCN(C(=O)CCNc3ncccn3)CC2)nn1`, the figure is -24.2%; as for `COc1cccc(OCCc2nnc(NC(C)=O)s2)c1`, -8.9%; as for `O=C(NCc1nnc2n1CCCC2)N1CCc2sccc2C1`, 5.7%.
Then `CCc1ncnc2c1CCN(C(=O)c1cccn1C)CC2`, with 64.9%.
Then `CCCc1nc(CNC(=O)Cc2csc(C)n2)cs1`, with 9.35%; and `COc1cc(F)ccc1-c1cnc(N)cn1`, with 61.5%; and `COc1ccc2c(c1)C1(CCN(Cc3ccncc3)CC1)N(C)CC2`, with -9.67%.
Take `O=C(C1CC1)N1CCC(C(=O)N2CCC(c3ccc(F)cc3)C2)CC1` (configuration not stated): the INHIBITION came to 61.9%.
For `c1ccc(OC2CCCC2)c(CNC2CCc3ncnn3C2)c1` (configuration not stated), the INHIBITION is 62.8%.
As for `CNS(=O)(=O)c1ccc(C(=O)Nc2ccc3c(c2)C(=O)NC3)cc1`, the figure is -5.26%.
Then `c1csc(N2CCCN(Cc3noc(C4CC4)n3)CC2)n1`, with 7.67%; and `CCC(CN1CCCC1)n1cncc1-c1cnn(Cc2ccccc2)c1` (configuration not stated), with 3.5%.
Then `Cc1noc(CNC2CCCN(Cc3noc(C4CC4)n3)C2)n1` (configuration not stated), with -52.5%; and `CSc1ncc(C(=O)N2C[C@@H]3CC[C@H]2CN(S(=O)(=O)N(C)C)C3)cn1`, with -9.92%; and `CO[C@H]1CN(Cc2ccc(F)c(F)c2)C[C@@]12CCCO2`, with 35.2%.
On to `COc1ccc(OC)c(C2CC(=O)Nc3nc(N4CCOCC4)sc32)c1` (configuration not stated), for which the INHIBITION was found to be 7.66%.
As for `O=C(NC1CC1)[C@@H]1CCO[C@@H]2CCN(C3CCCC3)C[C@H]21`, the figure is 3.25%.
Consider `c1ccc(OCCNC2CCN(c3ncccn3)CC2)cc1`, for which the INHIBITION is reported as -32.6%.
Then `O[C@H]1CN(CCOc2ccc(F)cc2)CC[C@@]12CCCO2`, with 62.9%.
As for `Cc1nc2oc(C(=O)N3CCCC3)c(N)c2c2c1CCCC2`, the figure is 16%.
Then `CN(CC(=O)Nc1nc2c(s1)CCC2)C(=O)c1cccs1`, with -8.51%; and `Cc1c(C(=O)N2CCNC(=O)C2)sc2nc[nH]c(=O)c12`, with 20.6%; and `CS(=O)(=O)c1cccc(C(=O)N2CCCC(n3cccn3)C2)c1` (configuration not stated), with 1.94%.
`CCc1cc(NCC(O)CN2CCCCC2)n2ncnc2n1` (configuration not stated): the INHIBITION turned out to be -0.79%.
For `CC(=O)N1CC2(CCN(c3nccc4ccccc34)CC2)CC1C(=O)O` (configuration not stated), the INHIBITION is reported as 29.2%.
`CNC(=O)NCC(=O)N1CCCC1Cc1cccc(F)c1` (configuration not stated): the INHIBITION is on record as 10.6%.
Then `CN1CCN(C(=O)Cc2ccc(S(=O)(=O)C(F)F)cc2)CC1`, with 39.6%.
As for `CCc1nccn1C1CCCN(C(=O)c2ccc(N(C)C)nn2)C1` (configuration not stated), the figure is 45.65%.
Then `Cc1ccccc1C(=O)NCC(=O)NCc1ccccn1`, with 46.3%; and `c1cc(-c2nc3c(c(NCCc4c[nH]cn4)n2)CCNCC3)ccn1`, with 5.41%.
Regarding `c1cc(-c2nc(CN3CCc4c(ncn4C4CC4)C3)cs2)cs1`, the INHIBITION was found to be 22.6%.
As for `COc1ccc2[nH]cc(C(=O)N3C[C@@H](O)[C@H](N4CCOCC4)C3)c2c1`, the figure is 29.5%.
Take `Fc1ccc(CN2CC[C@H]3O[C@@H](COCC4CCOCC4)CC[C@H]32)cc1`: the INHIBITION is reported as 56.3%.
As for `O=S1(=O)NCC2(CCN(Cc3ccncc3)CC2)Oc2ncccc21`, the figure is 44.1%; as for `Fc1cccnc1N1CCOCC2(CCCN(c3nncs3)C2)C1` (configuration not stated), 12.6%.
`Cc1noc([C@@]23CCO[C@@H]2CCN(CC2CCOCC2)C3)n1`: the INHIBITION was found to be 17.3%.
Then `CC1CCCCN1c1nc2c(c(=O)[nH]1)CCN(Cc1ccc(O)cc1)C2` (configuration not stated), with 10%; and `COc1ccc(COCC(O)CNC(=O)c2cc(C)cc(C)c2)cc1` (configuration not stated), with 17.7%.
Take `COc1ccc(CN(C)C2CCN(S(C)(=O)=O)CC2)c2cccnc12`: the INHIBITION stood at 30.5%.
Then `CCn1nc(C)c(CNC(=O)c2nnc3ccc(OC)cc3n2)c1C`, with 41.6%.
As for `CCc1ccc(S(=O)(=O)N2CCCC(c3ncc[nH]3)C2)s1` (configuration not stated), the figure is 81.2%; as for `COc1cc(CNCc2c(C)nn(C)c2N(C)C)ccn1`, 42.6%; as for `CCN(CC)C(C(=O)Nc1ccc2c(c1)CCC(=O)N2)c1ccccc1` (configuration not stated), 56.8%.
As for `O=C(NC[C@]12COC[C@H]1CN(CC1CCOCC1)C2)c1ccccc1`, the figure is 30.3%; as for `CSCC(=O)N1C[C@H](c2ccc(C)o2)[C@@H](N)C1`, -1.45%; as for `CN1CCC(N(C)CCC(=O)N2CCC(OCc3ccccc3)CC2)C1` (configuration not stated), 23.8%.
In the case of `O=C1CCCN1CCCC(=O)N1CCC2(CC1)[C@H](O)C[C@@H]2O`, the INHIBITION stood at 9.56%.
As for `O=C([C@@H]1COC[C@H]2CN(C3CCCC3)C[C@H]21)N1CCC(F)CC1`, the figure is 50.3%.
Then `CN1CCN(Cc2n[nH]c(=O)n2CC2CCCCC2)CC1`, with 70.3%; and `CC(C)Cc1nc(CN2CCOC(Cn3cncn3)C2)no1` (configuration not stated), with 15.3%; and `CS(=O)(=O)N1CCC(NCC2(N3CCOCC3)CCCCC2)CC1`, with 49%.
As for `COCC(C)NC(=O)c1cncc(Br)c1` (configuration not stated), the figure is -26.4%; as for `CC(C)NC(=O)N1C[C@@H]2C[C@H](C(=O)N3CCCC3)[C@H](C1)O2`, 43.9%; as for `O=C(NC1CCC1)[C@H]1C[C@H]2CN(CC3CC3)C[C@@H]1O2`, 65.3%.
Regarding `CN(C)C(=O)CCc1cncc(C2CCCN2Cc2ccccn2)n1` (configuration not stated), the INHIBITION is given as -1.85%.
Consider `CC(=O)Nc1cccc(OCCNC(=O)N(C)Cc2ccco2)c1`, for which the INHIBITION was -52.9%.
As for `Cc1cc(CNC(=O)N2CCN(C(C)c3cccnc3)CC2)c(C)o1` (configuration not stated), the figure is 35.2%.
As for `O=C(c1ccc2nncn2c1)N1CCCC(n2ccnc2)C1` (configuration not stated), the figure is 16.9%; as for `CC(C)(NS(C)(=O)=O)c1nc(-c2cccc(Cl)c2)no1`, -4.83%.
Then `Cc1noc(-c2ccc(N(C)Cc3nccs3)nc2)n1`, with 1.79%; and `Cc1ccc(C)c(Sc2nccn(C)c2=O)c1`, with -13.1%.
On to `c1cnnc(N2CCCC(NCc3nc(-c4ccco4)no3)C2)c1` (configuration not stated), for which the INHIBITION came to 55.5%.
Then `CO[C@H]1CCN(S(=O)(=O)c2cccnc2)[C@@H]2CN(CC3CC3)C[C@H]12`, with 52%; and `CC(C)(O)CN1CC(C)(C)CN(C(=O)CCc2ccccc2)CC1=O`, with 44.9%.
As for `Cn1nccc1CN1CCOC(c2cccc(-c3cncnc3)n2)C1` (configuration not stated), the figure is 16.55%; as for `CCn1c(CC2CCN(C(=O)c3cc(C(C)C)n[nH]3)CC2)n[nH]c1=O`, 41.5%.
Then `O=C(NCc1cncc2c1CCN(C1CCOCC1)C2)c1ccco1`, with 61.3%; and `CCN1CCc2cc(-c3cncn3CC(=O)NC(C)(C)C)ccc21`, with 6.32%.
On to `COc1cc(CNc2nncs2)cc(OC)c1OC`, for which the INHIBITION was found to be 80.8%.
Then `Cc1ncsc1-c1ccn(CC(=O)Nc2cnn(C)n2)n1`, with 85.7%; and `CCn1nc(C)c2ncnc(NCCN3CCOCC3)c21`, with 21.7%.
With `CCCn1ccnc1CN1CCCC1c1ccccn1` (configuration not stated), the INHIBITION amounted to 56.7%.
Turning to `CCS(=O)(=O)c1ccc(N2CCC(NC(C)=O)CC2)cc1`, the INHIBITION is listed as 19.7%.
Then `CC(O)CN1CCN(C(=O)c2sccc2C2CC2)CC1` (configuration not stated), with -1.14%.
Consider `CN(CCCc1nccn1C)c1nccc(-c2cc(C(=O)O)ccn2)n1`, for which the INHIBITION stood at 14%.
Then `CC(=O)NCC(=O)N1C[C@@H](C)[C@@]2(CCN(c3ccsc3)C2=O)C1`, with 15.9%.
